Data reported in PubChem BioAssay.
For part of these data: Measured potencies and affinities stand elsewhere. Active and inactive are the calls of the source. Unless noted, how the calls were made is not given here.

Legend:
[1] = antimalarial activity against Dd2 strain (AID 2302;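 active means growth inhibition above 50% at the single 2 µM test dose, taken to imply half-maximal potency below 2 µM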;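 further: 0% = DMSO untreated growth and 100% = chloroquine plus artemisinin killed control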); settings: P. falciparum Dd2 in RBCs, LDH growth readout, 72 h; at 2 µM; active compounds read high
[2] = human hepatoma cell viability loss – ATP luminescence, cytotoxicity control for P. falciparum antimalarial project, primary screen (AID 2303;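 active means inhibition above 50%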;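 further: 0% = DMSO wells and 100% = digitonin-killed cells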); settings: HepG2 viability, 24-48 h, at 10 µM, active compounds read high
[3] = biological target: L-lactate dehydrogenase (Plasmodium falciparum (isolate CDC / Honduras)) (UniProt Q27743); test: PfLDH activity inhibition – cell lysate, 3D7 strain, counter-screen for P. falciparum growth inhibition project (AID 2304);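 further: 0% = vehicle and 100% = reference inhibitor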; settings: P. falciparum 3D7 crude extract, LDH APAD/NBT absorbance; at 2 µM; active compounds read high
L-lactate dehydrogenase (Plasmodium falciparum (isolate CDC / Honduras)), sequence (Q27743 whole entry, looked up): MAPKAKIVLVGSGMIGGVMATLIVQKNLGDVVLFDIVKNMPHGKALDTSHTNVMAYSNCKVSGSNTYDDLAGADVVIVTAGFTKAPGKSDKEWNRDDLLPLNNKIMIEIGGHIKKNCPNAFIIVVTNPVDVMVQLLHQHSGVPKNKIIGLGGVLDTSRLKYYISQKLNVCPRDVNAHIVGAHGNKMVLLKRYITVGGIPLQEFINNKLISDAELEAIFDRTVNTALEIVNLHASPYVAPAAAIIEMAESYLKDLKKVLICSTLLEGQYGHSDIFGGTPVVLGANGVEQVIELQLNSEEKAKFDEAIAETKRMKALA

[4] = inhibition of 3D7 malaria parasite growth – strain 3D7 (AID 2306);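 further: 0% = DMSO wells and 100% = chloroquine plus artemisinin control wells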; settings: P. falciparum 3D7 erythrocytic growth, LDH absorbance, 72 h; at 2 µM; active compounds read high
[5] = biological target: Calcium-dependent protein kinase 1 (Plasmodium falciparum (isolate 3D7)) (UniProt P62344); test: PfCDPK1 kinase inhibitors, biochemical, TCAMS library (AID 1159585; cut-off not given, nearly all actives have IC50 up to about 0.98 µM;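 further: inhibitors leave more ATP so luminescence rises with inhibition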); settings: recombinant PfCDPK1, Kinase-Glo ATP depletion luminescence
Calcium-dependent protein kinase 1 (Plasmodium falciparum (isolate 3D7)), sequence (P62344 whole entry, looked up): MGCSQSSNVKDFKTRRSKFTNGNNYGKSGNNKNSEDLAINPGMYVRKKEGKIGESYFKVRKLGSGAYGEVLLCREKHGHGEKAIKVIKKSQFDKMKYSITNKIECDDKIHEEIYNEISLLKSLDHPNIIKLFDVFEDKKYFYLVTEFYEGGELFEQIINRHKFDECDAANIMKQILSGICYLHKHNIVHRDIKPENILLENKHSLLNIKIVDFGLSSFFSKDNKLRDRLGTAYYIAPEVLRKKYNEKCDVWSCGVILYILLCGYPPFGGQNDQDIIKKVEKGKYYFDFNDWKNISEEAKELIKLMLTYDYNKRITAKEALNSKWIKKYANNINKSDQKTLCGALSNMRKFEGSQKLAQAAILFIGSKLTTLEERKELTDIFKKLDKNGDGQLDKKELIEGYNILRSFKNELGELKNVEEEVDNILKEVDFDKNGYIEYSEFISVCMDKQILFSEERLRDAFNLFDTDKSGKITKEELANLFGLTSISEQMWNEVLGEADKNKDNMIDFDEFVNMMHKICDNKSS

[6] = biological target: Plasmodium falciparum protein kinase 6 (PK6, PF3D7_1337100) (UniProt Q8IDW1); test: PfPK6 kinase inhibitors, biochemical, TCAMS library (AID 1159586); settings: recombinant PfPK6, Kinase-Glo ATP depletion luminescence
Plasmodium falciparum protein kinase 6 (PK6, PF3D7_1337100), sequence (Q8IDW1 1-305): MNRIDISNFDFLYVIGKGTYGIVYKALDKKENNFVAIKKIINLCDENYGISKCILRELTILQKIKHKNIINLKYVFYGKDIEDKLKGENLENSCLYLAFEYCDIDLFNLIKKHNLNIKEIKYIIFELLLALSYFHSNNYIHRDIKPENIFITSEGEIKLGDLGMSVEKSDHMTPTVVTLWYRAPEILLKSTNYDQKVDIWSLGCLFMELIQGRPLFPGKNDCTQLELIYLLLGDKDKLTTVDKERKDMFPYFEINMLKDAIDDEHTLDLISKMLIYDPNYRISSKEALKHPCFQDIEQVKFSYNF

[7] = biological target: Protein kinase 7 (PK7), Plasmodium falciparum 3D7 (PF3D7_0213400) (UniProt Q7YTF7); test: inhibition of Plasmodium PK7 catalytic activity – biochemical, TCAMS antimalarial set, Kinase-Glo luminescence (AID 1159587); settings: recombinant PfPK7, Kinase-Glo ATP depletion luminescence
Protein kinase 7 (PK7), Plasmodium falciparum 3D7 (PF3D7_0213400), sequence (Q7YTF7 1-343): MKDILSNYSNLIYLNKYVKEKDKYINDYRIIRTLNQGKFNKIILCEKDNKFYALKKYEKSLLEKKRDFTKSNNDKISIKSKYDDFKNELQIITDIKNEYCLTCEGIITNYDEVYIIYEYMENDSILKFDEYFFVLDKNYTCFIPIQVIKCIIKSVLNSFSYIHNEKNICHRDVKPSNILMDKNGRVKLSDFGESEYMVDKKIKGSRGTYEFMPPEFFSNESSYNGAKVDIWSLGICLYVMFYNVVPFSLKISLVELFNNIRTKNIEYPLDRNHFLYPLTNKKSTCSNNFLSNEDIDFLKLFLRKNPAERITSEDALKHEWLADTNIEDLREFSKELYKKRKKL

[8] = biological target: Calcium-dependent protein kinase 4 (Plasmodium falciparum (isolate 3D7)) (UniProt Q8IBS5); test: PfCDPK4 kinase inhibitors, biochemical, TCAMS library (AID 1159588; cut-off not given, nearly all actives have IC50 up to about 0.91 µM); settings: recombinant PfCDPK4, Kinase-Glo ATP depletion luminescence
Calcium-dependent protein kinase 4 (Plasmodium falciparum (isolate 3D7)), sequence (Q8IBS5 whole entry, looked up): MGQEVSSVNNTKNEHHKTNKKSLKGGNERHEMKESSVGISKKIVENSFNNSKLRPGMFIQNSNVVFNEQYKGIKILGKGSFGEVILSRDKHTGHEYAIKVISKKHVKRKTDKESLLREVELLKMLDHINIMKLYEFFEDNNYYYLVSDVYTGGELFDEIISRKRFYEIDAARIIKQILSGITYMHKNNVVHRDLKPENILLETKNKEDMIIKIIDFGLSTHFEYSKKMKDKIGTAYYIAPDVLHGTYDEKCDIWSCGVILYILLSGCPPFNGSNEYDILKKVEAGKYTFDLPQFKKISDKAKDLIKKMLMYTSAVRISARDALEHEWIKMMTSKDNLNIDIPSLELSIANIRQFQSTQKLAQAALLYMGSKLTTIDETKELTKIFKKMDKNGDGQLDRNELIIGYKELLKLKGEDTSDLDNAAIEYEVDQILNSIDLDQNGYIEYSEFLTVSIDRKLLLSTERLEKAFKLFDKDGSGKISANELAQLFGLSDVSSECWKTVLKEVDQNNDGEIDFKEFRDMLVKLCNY

CC=Cc1cc(Cc2cnc(N)nc2N)cc(CCC)c1OC
active: growth inhibition [4] 97%
inactive: growth inhibition [1] 1% | inhibition [2] 16% | inhibition [3] 5% | outcome [5] | outcome [6] | outcome [7] | outcome [8]

CC(C)n1c(CC2CCN(CC3CCN(C(=O)/C=C/c4ccc(Cl)c(Cl)c4)CC3)CC2)nc2ccccc21
active: growth inhibition [4] 101%
inactive: growth inhibition [1] 23% | inhibition [2] 19% | inhibition [3] -3% | outcome [5] | outcome [6] | outcome [7] | outcome [8]

Cc1nc(N)nc(N)c1OCc1cccc2ccccc12
inactive: growth inhibition [1] 11% | inhibition [3] -1% | outcome [5] | outcome [6] | outcome [7] | outcome [8]
active: inhibition [2] 63% | growth inhibition [4] 96%

COc1cc(Nc2nccc(N3CCC(NC(=O)C4COc5ccccc5O4)C3)n2)cc(OC)c1OC (configuration not stated)
active: growth inhibition [1] 58% | growth inhibition [4] 90%
inactive: inhibition [2] 5% | inhibition [3] 5% | outcome [5] | outcome [6] | outcome [7] | outcome [8]

Cc1cc(N2CCCC2)nc(Nc2ccc(NC(=O)c3ccc4c(c3)OCO4)cc2)n1
inactive: inhibition [2] 26% | inhibition [3] -4% | outcome [5] | outcome [6] | outcome [7] | outcome [8]
active: growth inhibition [1] 67% | growth inhibition [4] 101%

N[C@@H](CCNC1CCN(c2cccc(C(F)(F)F)c2)CC1)Cc1ccc(F)c(F)c1
active: growth inhibition [1] 69% | inhibition [2] 100% | growth inhibition [4] 101%
inactive: inhibition [3] -1% | outcome [5] | outcome [6] | outcome [7] | outcome [8]

CN1C(=C2SC(=Nc3ccc4ncccc4c3)N(Cc3ccccc3)C2=O)Sc2ccc(Cl)cc21
inactive: inhibition [2] 4% | inhibition [3] -2% | outcome [5] | outcome [6] | outcome [7] | outcome [8]
active: growth inhibition [1] 75% | growth inhibition [4] 99%

CC(=O)Nc1ccc(CN2CCC(NC(=O)c3cc(-c4ccc(N(C)C)cc4)cs3)C2)cc1 (configuration not stated)
inactive: growth inhibition [1] 1% | inhibition [2] 15% | inhibition [3] 5% | outcome [5] | outcome [6] | outcome [7] | outcome [8]
active: growth inhibition [4] 83%

CCOc1ccc2nc(C)cc(NN=Cc3ccccc3Cl)c2c1
active: growth inhibition [1] 100% | growth inhibition [4] 101%
inactive: inhibition [2] 11% | inhibition [3] -4% | outcome [5] | outcome [6] | outcome [7] | outcome [8]

COc1ccc(C(=O)NCc2ccc(N)nc2C)cc1Nc1ncc(-c2cccc(N(C)C)c2)cn1
active: growth inhibition [1] 68% | growth inhibition [4] 89%
inactive: inhibition [2] 9% | inhibition [3] -1% | outcome [5] | outcome [6] | outcome [7] | outcome [8]

Oc1ccc(Cl)cc1CN1CCC2(CCCN(CC3CCC3)C2)C1 (configuration not stated)
active: growth inhibition [1] 94% | growth inhibition [4] 100%
inactive: inhibition [2] 5% | inhibition [3] -2% | outcome [5] | outcome [6] | outcome [7] | outcome [8]

CN1CCN(c2ccc(Nc3ccnc4ccc(-c5ccccc5)cc34)cc2)CC1
inactive: inhibition [2] 20% | inhibition [3] -2% | outcome [5] | outcome [6] | outcome [7] | outcome [8]
active: growth inhibition [1] 101% | growth inhibition [4] 101%

CCCCNCc1ccc(-c2nc(CN(CCCn3ccnc3)C(=O)Nc3ccc(CC)cc3)cs2)cc1
inactive: inhibition [2] 21% | inhibition [3] 6% | outcome [5] | outcome [6] | outcome [7] | outcome [8]
active: growth inhibition [1] 56% | growth inhibition [4] 101%

COc1cc(OC)c(NC(=O)Nc2ccnc3ccccc23)cc1Cl
active: growth inhibition [4] 97%
inactive: growth inhibition [1] 9% | inhibition [2] 19% | inhibition [3] -2% | outcome [5] | outcome [6] | outcome [7] | outcome [8]

O=C(c1cccc(-c2noc(C(F)(F)F)n2)c1)N1CCN(C(=O)c2ccc3cc[nH]c3c2)CC1
active: growth inhibition [1] 85% | growth inhibition [4] 94%
inactive: inhibition [2] 15% | inhibition [3] -3% | outcome [5] | outcome [6] | outcome [7] | outcome [8]

CC(CCCCC(=O)Nc1ccc(CC(C)NCCc2cccc(Cl)c2)cc1)NCCc1cccc(Cl)c1 (configuration not stated)
inactive: growth inhibition [1] -1% | inhibition [2] 28% | inhibition [3] -1% | outcome [5] | outcome [6] | outcome [7] | outcome [8]
active: growth inhibition [4] 91%

CN1CCC(NC(=O)c2cc(Oc3ccc4c(c3)CCN4C(=O)Nc3cccc(C(F)(F)F)c3)ccn2)CC1
inactive: growth inhibition [1] 17% | inhibition [2] 16% | inhibition [3] -3% | outcome [5] | outcome [6] | outcome [7] | outcome [8]
active: growth inhibition [4] 92%

COc1ccccc1N1CCN(C(C(=O)NCc2cccc(F)c2)c2ccc(C)cc2)CC1 (configuration not stated)
inactive: inhibition [2] 4% | inhibition [3] 1% | outcome [5] | outcome [6] | outcome [7] | outcome [8]
active: growth inhibition [1] 80% | growth inhibition [4] 94%

c1cc2nc(CCc3nc4ccc(C5=N[C@H]6CCCC[C@H]6N5)cc4[nH]3)[nH]c2cc1C1=N[C@@H]2CCCC[C@@H]2N1
active: growth inhibition [1] 96% | growth inhibition [4] 93%
inactive: inhibition [2] 3% | inhibition [3] -2% | outcome [5] | outcome [6] | outcome [7] | outcome [8]

Fc1ccccc1C=NNc1ccnc2ccc(C(F)(F)F)cc12
active: growth inhibition [1] 61% | growth inhibition [4] 100%
inactive: inhibition [2] 5% | inhibition [3] 3% | outcome [5] | outcome [6] | outcome [7] | outcome [8]

COc1ccc(CN(C)C(=O)CCNS(=O)(=O)c2ccc3c(c2)OCCCO3)cc1F
active: growth inhibition [1] 94% | growth inhibition [4] 96%
inactive: inhibition [2] 9% | inhibition [3] 0% | outcome [5] | outcome [6] | outcome [7] | outcome [8]

CC(C)CCN1CCCN(Cc2ccc(C(=O)Nc3ccc(Cl)cc3)cc2)CC1
inactive: growth inhibition [1] 15% | inhibition [2] 46% | inhibition [3] 4% | outcome [5] | outcome [6] | outcome [7] | outcome [8]
active: growth inhibition [4] 94%

C=CCOC(=O)N1CCC(CNCc2cccc(-c3cccc(-c4nc5ccccc5[nH]4)c3)c2)C1 (configuration not stated)
inactive: growth inhibition [1] 46% | inhibition [2] 16% | inhibition [3] -3% | outcome [5] | outcome [6] | outcome [7] | outcome [8]
active: growth inhibition [4] 100%

COc1ccc(NC(=O)[C@H](CC(C)C)Nc2cc(C)nc(NCCOc3ccccc3)n2)cc1
active: growth inhibition [1] 65% | growth inhibition [4] 100%
inactive: inhibition [2] -1% | inhibition [3] 4% | outcome [5] | outcome [6] | outcome [7] | outcome [8]

Cc1cc(CN2CCCC(OC(c3ccc(F)cc3)c3ccc(F)cc3)C2)ccc1O (configuration not stated)
active: growth inhibition [1] 82% | growth inhibition [4] 89%
inactive: inhibition [2] 28% | inhibition [3] 3% | outcome [5] | outcome [6] | outcome [7] | outcome [8]

COc1ccc(Cl)cc1NC(=O)Nc1ccnc2ccccc12
inactive: growth inhibition [1] 44% | inhibition [2] 13% | inhibition [3] -6% | outcome [5] | outcome [6] | outcome [7] | outcome [8]
active: growth inhibition [4] 101%

COC(=O)c1ccc(NC(=O)Nc2cccc(CCNCc3ccccc3)c2)cc1
active: growth inhibition [4] 96%
inactive: growth inhibition [1] 10% | inhibition [2] 2% | inhibition [3] 6% | outcome [5] | outcome [6] | outcome [7] | outcome [8]

CN1CCN(c2cccc(-c3nnc(-c4ccc(OCC(=O)NCc5ccc(C(F)(F)F)cc5)c([N+](=O)[O-])c4)o3)c2)CC1
inactive: growth inhibition [1] 44% | inhibition [2] 35% | inhibition [3] -4% | outcome [5] | outcome [6] | outcome [7] | outcome [8]
active: growth inhibition [4] 90%

Nc1ncc(-c2ccccc2)cc1/C=C/c1cccnc1
inactive: growth inhibition [1] 9% | inhibition [2] 33% | inhibition [3] -2% | outcome [5] | outcome [6] | outcome [7] | outcome [8]
active: growth inhibition [4] 91%

O=C(Nc1ccc(-c2nc3ccccc3[nH]2)cc1)c1cccc(S(=O)(=O)N2CCOCC2)c1
inactive: growth inhibition [1] 43% | inhibition [2] 6% | inhibition [3] -5% | outcome [5] | outcome [6] | outcome [7] | outcome [8]
active: growth inhibition [4] 89%

Cc1cc(F)ccc1N(c1nc(-c2cc(Cl)ccc2Cl)cs1)C1CCNC1 (configuration not stated)
inactive: growth inhibition [1] 3% | inhibition [2] 19% | inhibition [3] 0% | outcome [5] | outcome [6] | outcome [7] | outcome [8]
active: growth inhibition [4] 99%

COc1ccc(CNCc2cccc(-c3ccc(-c4nc5c(C)cccc5[nH]4)s3)c2)cc1
active: growth inhibition [1] 65% | growth inhibition [4] 103%
inactive: inhibition [2] 24% | inhibition [3] 7% | outcome [5] | outcome [6] | outcome [7] | outcome [8]

CC(=O)Oc1cc(OCc2ccccc2)c(OC(C)=O)c(OCc2ccccc2)c1
inactive: inhibition [2] 11% | inhibition [3] 1% | outcome [5] | outcome [6] | outcome [7] | outcome [8]
active: growth inhibition [1] 78% | growth inhibition [4] 94%

Cc1c(C(=O)N(C)C)sc2c1c(=O)n(Cc1ccccc1)c(=O)n2CC(=O)Nc1ccccc1F
active: growth inhibition [1] 98% | growth inhibition [4] 97%
inactive: inhibition [2] 13% | inhibition [3] -1% | outcome [5] | outcome [6] | outcome [7] | outcome [8]

O=C(Cn1c(CCc2cccc(F)c2F)nc(=O)c2ccccc21)N(CCN1CCCCC1)Cc1ccc(-c2ccc(C(F)(F)F)cc2)cc1
inactive: inhibition [2] 32% | inhibition [3] 4% | outcome [5] | outcome [6] | outcome [7] | outcome [8]
active: growth inhibition [1] 89% | growth inhibition [4] 101%

Cc1cc(CNC(c2ccccc2)C2CCC2)cc(C)c1O (configuration not stated)
active: inhibition [2] 78% | growth inhibition [4] 94%
inactive: growth inhibition [1] 48% | inhibition [3] -2% | outcome [5] | outcome [6] | outcome [7] | outcome [8]

NC1CCN(Cc2cccc(-c3ccc(-c4nc5ccccc5[nH]4)s3)c2)C1 (configuration not stated)
inactive: inhibition [2] 36% | inhibition [3] -1% | outcome [5] | outcome [6] | outcome [7] | outcome [8]
active: growth inhibition [1] 62% | growth inhibition [4] 100%

CCCCN(CCCC)CCNC(=O)c1ccc(-c2nc3ccc(Cl)cc3[nH]2)c(OCC)c1
active: growth inhibition [1] 80% | growth inhibition [4] 101%
inactive: inhibition [2] 0% | inhibition [3] 9% | outcome [5] | outcome [6] | outcome [7] | outcome [8]

COc1cc(-n2cnc3cc(-c4ccc(Cl)cc4)sc3c2=O)ccc1OCCN1CCC(c2cccc(NC(C)=O)c2)CC1
inactive: inhibition [3] -4% | outcome [5] | outcome [6] | outcome [7] | outcome [8]
active: growth inhibition [1] 80% | inhibition [2] 61% | growth inhibition [4] 99%
